Targets with a hit are over-represented here; the source holds about 8,800 in all. About 0.5% of all pairs of compound and target were hits. Values without a mark were called inactive.
Compound: CCn1c(C(=O)N(C2CC2)C2CC2)cc2c3c(ncn3C)c(Nc3cc(C)n(C)n3)nc21
Test: log2 fold change, soluble protein after heating vs DMSO (PISA); higher = thermal stabilisation; K562 lysate, 10 uM; active = over 0.2 and 3.5 SD of the protein, either way, in both replicates (recomputed)
Method in brief: (§1)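 Values give the log-two fold change in thermal stability against solvent controls, from duplicates. Crude K562 extract at 1 mg/mL protein, made by dounce homogenisation in PBS pH 7.4 with 1 mM MgCl2, was treated with 10 μM compound for 30 min. After 3 min heating across 48°C-58°C, aliquots were pooled, adjusted to 0.5% NP-40 at 4°C and centrifuged at 21,000xg for 90 min. The supernatant was measured by TMTpro 16plex LC-MS/MS with channel sums equalised.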

Chain of UniProt Q8TAT6 (Q8TAT6 whole entry, looked up): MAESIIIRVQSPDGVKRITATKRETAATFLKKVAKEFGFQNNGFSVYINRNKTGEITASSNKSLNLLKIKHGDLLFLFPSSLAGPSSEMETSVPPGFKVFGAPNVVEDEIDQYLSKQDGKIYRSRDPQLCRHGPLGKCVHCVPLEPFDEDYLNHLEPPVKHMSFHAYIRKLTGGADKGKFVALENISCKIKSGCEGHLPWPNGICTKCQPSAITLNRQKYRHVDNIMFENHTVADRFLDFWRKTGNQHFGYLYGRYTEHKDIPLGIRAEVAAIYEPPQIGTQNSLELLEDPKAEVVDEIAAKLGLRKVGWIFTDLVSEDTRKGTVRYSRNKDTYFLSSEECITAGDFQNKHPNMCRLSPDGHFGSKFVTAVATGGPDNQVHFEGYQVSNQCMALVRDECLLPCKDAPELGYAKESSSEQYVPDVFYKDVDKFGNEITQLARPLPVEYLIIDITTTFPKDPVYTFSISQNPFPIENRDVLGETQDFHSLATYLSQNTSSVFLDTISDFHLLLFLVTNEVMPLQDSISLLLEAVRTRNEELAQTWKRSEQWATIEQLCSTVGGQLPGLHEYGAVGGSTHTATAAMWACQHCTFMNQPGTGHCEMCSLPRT
Chain of MTHFD1, A0A384N5Y3 (A0A384N5Y3 whole entry, looked up): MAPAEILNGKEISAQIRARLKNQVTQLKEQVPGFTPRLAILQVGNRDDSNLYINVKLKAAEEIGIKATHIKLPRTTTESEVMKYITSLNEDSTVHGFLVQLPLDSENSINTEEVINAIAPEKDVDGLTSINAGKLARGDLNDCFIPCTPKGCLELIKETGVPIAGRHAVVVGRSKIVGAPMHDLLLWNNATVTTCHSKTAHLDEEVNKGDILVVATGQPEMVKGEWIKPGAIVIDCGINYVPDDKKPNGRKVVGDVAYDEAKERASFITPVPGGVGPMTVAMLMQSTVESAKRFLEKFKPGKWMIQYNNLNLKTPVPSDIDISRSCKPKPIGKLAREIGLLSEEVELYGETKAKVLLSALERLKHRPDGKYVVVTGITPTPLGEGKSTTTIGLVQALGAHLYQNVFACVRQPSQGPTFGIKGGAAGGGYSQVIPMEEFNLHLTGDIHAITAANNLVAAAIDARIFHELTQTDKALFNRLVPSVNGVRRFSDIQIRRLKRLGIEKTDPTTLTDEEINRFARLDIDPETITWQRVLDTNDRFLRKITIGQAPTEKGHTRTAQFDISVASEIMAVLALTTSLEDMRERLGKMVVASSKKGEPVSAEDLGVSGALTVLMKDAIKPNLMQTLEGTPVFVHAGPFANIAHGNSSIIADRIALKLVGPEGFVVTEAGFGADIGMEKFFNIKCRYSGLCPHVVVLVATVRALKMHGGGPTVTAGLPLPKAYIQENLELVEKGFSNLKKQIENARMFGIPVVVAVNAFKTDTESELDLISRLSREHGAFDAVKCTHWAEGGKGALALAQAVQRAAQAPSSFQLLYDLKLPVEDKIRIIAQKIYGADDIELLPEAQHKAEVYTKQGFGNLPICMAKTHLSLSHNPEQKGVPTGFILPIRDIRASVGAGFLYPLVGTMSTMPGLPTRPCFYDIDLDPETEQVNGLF
Chain of UniProt O75607 (O75607 whole entry, looked up): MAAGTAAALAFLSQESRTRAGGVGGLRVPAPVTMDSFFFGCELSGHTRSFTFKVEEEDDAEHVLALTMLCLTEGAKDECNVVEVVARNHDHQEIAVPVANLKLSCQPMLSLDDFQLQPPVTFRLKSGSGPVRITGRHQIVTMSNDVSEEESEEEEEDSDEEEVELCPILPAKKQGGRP
Chain of UniProt Q9Y639 (Q9Y639 whole entry, looked up): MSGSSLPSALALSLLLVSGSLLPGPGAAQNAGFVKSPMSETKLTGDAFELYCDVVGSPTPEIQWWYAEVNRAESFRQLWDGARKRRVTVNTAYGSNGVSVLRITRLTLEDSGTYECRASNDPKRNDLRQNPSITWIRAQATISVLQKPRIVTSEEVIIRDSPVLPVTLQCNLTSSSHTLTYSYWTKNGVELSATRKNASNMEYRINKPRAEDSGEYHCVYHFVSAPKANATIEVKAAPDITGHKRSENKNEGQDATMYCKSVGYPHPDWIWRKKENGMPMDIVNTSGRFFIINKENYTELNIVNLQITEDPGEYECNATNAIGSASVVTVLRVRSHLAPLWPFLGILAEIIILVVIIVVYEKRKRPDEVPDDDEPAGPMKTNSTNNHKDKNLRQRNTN
Chain of UniProt Q9NPF4 (Q9NPF4 whole entry, looked up): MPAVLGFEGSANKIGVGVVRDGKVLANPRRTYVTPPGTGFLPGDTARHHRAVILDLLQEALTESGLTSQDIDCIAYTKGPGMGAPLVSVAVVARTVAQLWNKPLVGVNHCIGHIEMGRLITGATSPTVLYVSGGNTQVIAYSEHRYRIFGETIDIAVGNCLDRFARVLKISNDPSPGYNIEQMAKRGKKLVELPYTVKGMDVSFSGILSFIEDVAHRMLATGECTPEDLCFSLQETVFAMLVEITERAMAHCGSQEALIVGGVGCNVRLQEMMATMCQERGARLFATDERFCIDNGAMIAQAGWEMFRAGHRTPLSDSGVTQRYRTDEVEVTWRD
Chain of UniProt Q15021 (Q15021 whole entry, looked up): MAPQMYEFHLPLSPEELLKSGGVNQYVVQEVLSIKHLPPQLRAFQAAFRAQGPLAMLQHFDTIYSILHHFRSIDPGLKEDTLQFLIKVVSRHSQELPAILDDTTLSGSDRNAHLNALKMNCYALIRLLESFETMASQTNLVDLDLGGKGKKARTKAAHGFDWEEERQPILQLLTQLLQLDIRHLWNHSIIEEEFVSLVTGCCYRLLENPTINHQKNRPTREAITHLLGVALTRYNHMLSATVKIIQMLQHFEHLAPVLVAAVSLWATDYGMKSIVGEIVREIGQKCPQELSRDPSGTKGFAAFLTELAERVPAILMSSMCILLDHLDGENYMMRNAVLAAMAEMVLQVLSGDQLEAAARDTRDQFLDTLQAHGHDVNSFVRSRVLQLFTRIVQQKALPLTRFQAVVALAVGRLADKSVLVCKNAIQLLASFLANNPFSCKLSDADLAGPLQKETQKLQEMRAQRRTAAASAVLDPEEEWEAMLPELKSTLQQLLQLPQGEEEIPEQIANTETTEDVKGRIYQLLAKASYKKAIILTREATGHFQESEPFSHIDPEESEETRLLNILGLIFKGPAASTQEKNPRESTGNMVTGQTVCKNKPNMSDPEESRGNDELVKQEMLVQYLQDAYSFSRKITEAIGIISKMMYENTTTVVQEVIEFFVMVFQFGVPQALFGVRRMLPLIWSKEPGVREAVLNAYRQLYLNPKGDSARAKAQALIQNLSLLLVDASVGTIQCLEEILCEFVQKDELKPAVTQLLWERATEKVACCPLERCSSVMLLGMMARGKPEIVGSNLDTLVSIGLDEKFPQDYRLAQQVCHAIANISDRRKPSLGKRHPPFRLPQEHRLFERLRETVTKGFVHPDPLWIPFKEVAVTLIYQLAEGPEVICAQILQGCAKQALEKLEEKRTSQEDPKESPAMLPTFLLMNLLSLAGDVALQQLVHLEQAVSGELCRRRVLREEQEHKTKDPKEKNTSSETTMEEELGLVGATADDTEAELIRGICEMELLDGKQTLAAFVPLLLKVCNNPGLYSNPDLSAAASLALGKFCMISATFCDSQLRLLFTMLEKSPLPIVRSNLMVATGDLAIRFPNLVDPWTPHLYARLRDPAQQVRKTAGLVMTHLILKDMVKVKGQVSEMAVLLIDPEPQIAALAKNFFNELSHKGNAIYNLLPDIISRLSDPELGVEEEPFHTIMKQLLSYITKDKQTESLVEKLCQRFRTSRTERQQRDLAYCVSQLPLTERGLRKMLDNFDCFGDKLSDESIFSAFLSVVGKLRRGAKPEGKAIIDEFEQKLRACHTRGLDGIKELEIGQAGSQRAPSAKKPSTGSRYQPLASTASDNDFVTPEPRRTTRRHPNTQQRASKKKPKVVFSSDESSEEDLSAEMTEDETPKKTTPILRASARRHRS
Chain of UniProt Q9Y217 (Q9Y217 whole entry, looked up): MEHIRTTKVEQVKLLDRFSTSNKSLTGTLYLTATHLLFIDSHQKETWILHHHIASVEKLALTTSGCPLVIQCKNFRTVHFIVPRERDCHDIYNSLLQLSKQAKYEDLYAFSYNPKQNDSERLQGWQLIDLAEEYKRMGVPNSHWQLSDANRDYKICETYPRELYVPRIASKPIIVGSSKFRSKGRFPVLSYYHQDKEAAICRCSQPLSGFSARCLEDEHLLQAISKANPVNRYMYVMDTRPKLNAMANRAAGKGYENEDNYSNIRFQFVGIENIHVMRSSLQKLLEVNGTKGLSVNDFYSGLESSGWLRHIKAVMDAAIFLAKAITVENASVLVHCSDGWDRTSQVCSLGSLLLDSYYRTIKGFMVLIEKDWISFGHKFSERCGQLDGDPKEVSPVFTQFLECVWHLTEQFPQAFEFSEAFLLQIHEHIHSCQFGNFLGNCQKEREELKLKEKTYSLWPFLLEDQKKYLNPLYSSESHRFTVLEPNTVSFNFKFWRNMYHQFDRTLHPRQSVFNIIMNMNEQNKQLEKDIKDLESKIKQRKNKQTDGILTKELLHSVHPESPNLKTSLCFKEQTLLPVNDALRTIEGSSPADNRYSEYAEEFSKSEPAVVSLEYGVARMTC
Chain of UniProt Q15843 (Q15843 whole entry, looked up): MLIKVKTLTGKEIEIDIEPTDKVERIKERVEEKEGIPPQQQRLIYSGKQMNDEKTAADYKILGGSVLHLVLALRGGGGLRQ
Chain of UniProt Q4G0N4 (Q4G0N4 whole entry, looked up): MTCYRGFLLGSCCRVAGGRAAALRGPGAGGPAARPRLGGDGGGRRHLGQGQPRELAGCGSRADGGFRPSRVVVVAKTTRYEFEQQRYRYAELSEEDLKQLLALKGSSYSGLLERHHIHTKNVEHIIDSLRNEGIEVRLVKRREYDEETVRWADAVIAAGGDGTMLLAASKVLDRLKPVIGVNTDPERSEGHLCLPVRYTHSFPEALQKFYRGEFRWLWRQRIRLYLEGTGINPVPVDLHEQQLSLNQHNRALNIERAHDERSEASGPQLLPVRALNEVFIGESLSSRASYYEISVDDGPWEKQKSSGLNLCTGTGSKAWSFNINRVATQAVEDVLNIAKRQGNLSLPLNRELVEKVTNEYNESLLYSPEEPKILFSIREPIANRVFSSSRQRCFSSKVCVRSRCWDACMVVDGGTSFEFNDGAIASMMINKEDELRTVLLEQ

Row | Target | log2 fold change
1 | NUMBL (UniProt Q9Y6R0) | 0.189
2 | OPA1 isoform 2 (UniProt O60313) | 0.037
3 | MTHFD1L (UniProt B7ZM99) | 0.019
4 | PARD3 (UniProt Q8TEW0) | -0.032
5 | NACC1 (UniProt Q96RE7) | 0.004
6 | NEDD8 (UniProt Q15843) | 0.041
7 | PANK4 (UniProt Q9NVE7) | 0.003
8 | NAA35 (UniProt Q5VZE5) | 0.001
9 | OGFR (UniProt Q9NZT2) | 0.004
10 | MTMR6 (UniProt Q9Y217) | -0.055
11 | OTC (UniProt P00480) | -0.035
12 | NELFCD (UniProt Q8IXH7) | 0.02
13 | NFATC2IP (UniProt Q8NCF5) | 0
14 | NUDT4 isoform 2 (UniProt Q9NZJ9) | -0.018
15 | NADK2 (UniProt Q4G0N4) | -0.016
16 | NUP98 (UniProt P52948) | 0.031
17 | NR3C1 isoform 3 (UniProt P04150) | 0.001
18 | PAXBP1 (UniProt Q9Y5B6) | 0.042

Row | Target | log2 fold change
19 | NCAPD3 (UniProt P42695) | 0.035
20 | NPLOC4 isoform 2 (UniProt Q8TAT6) | -0.016
21 | N4BP2 (UniProt Q86UW6) | 0
22 | NCAPD2 (UniProt Q15021) | 0.022
23 | NCAPG (UniProt Q9BPX3) | 0.015
24 | NOSTRIN (UniProt Q8IVI9) | -0.026
25 | NUP160 (UniProt Q12769) | 0.043
26 | MT-CYB (UniProt P00156) | -0.097
27 | PARG (UniProt Q86W56) | -0.015
28 | OSGEP (UniProt Q9NPF4) | -0.03
29 | ORC3 isoform 2 (UniProt Q9UBD5) | -0.006
30 | MTHFD1, A0A384N5Y3 | 0.059
31 | NAA38 isoform 2 (UniProt Q9BRA0) | 0.04
32 | NPTN (UniProt Q9Y639) | -0.017
33 | NUP133 (UniProt Q8WUM0) | 0.05
34 | MSI2 (UniProt Q96DH6) | 0.13
35 | PAN2 isoform 2 (UniProt Q504Q3) | 0.031
36 | NPM3 (UniProt O75607) | -0.007

Compound: CCn1cc(-c2ccnc3[nH]c(-c4cccc(CN(C)C)c4)cc23)c(-c2ccc(NC(=O)N(C)C)cc2)n1
Test: as above
Method in brief: as §1

Row | Target | log2 fold change
37 | NUMBL (UniProt Q9Y6R0) | 0.032
38 | OPA1 isoform 2 (UniProt O60313) | -0.016
39 | MTHFD1L (UniProt B7ZM99) | -0.013
40 | PARD3 (UniProt Q8TEW0) | -0.147
41 | NACC1 (UniProt Q96RE7) | -0.059
42 | NEDD8 (UniProt Q15843) | 0.025
43 | PANK4 (UniProt Q9NVE7) | -0.136
44 | NAA35 (UniProt Q5VZE5) | 0.179
45 | OGFR (UniProt Q9NZT2) | 0.12
46 | MTMR6 (UniProt Q9Y217) | 0.217
47 | OTC (UniProt P00480) | -1.43
48 | NELFCD (UniProt Q8IXH7) | 0.089
49 | NFATC2IP (UniProt Q8NCF5) | 0.076
50 | NUDT4 isoform 2 (UniProt Q9NZJ9) | -0.068
51 | NADK2 (UniProt Q4G0N4) | -0.019
52 | NUP98 (UniProt P52948) | -0.062
53 | NR3C1 isoform 3 (UniProt P04150) | 0.07
54 | PAXBP1 (UniProt Q9Y5B6) | 0.043

Row | Target | log2 fold change
55 | NCAPD3 (UniProt P42695) | 0.068
56 | NPLOC4 isoform 2 (UniProt Q8TAT6) | -0.066
57 | N4BP2 (UniProt Q86UW6) | -0.336 (active)
58 | NCAPD2 (UniProt Q15021) | -0.037
59 | NCAPG (UniProt Q9BPX3) | -0.05
60 | NOSTRIN (UniProt Q8IVI9) | 0.025
61 | NUP160 (UniProt Q12769) | 0.057
62 | MT-CYB (UniProt P00156) | -0.993 (active)
63 | PARG (UniProt Q86W56) | 0.065
64 | OSGEP (UniProt Q9NPF4) | -0.065
65 | ORC3 isoform 2 (UniProt Q9UBD5) | -0.063
66 | MTHFD1, A0A384N5Y3 | 0.008
67 | NAA38 isoform 2 (UniProt Q9BRA0) | -0.461 (active)
68 | NPTN (UniProt Q9Y639) | -0.019
69 | NUP133 (UniProt Q8WUM0) | -0.047
70 | MSI2 (UniProt Q96DH6) | -0.014
71 | PAN2 isoform 2 (UniProt Q504Q3) | 0.006
72 | NPM3 (UniProt O75607) | -0.376 (active)
